HCV inh = inhibitors of hepatitis C virus infection | Huh7.5.1 HCVcc-Cre infection, luciferase reporter, 44 h | Potency, µM (top dose mostly 41.8 µM), inactives show top-dose activity change, negative = inhibition, actives largely listed as inhibitors | actives 3.4% (n = 340,000) | AID 651820; active means well fitted inhibition curve with a large enough effect; inconclusive means small, poorly fitted or top-dose-only effect, or another doubt; inactive means no such curve, though single readings can be large or run the other way
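Infectious HCVcc-Cre (~0.5 moi) was added to cells just after compound, with cells seeded 4 h earlier at 1,000 per well. Luciferase activity after 44 h culture reported infection; substrate was incubated 15 min at room temperature before reading.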
VACV Venus inh = vaccinia inhibition (Venus reporter) | Vaccinia virus Venus reporter expression, fluorescence | Potency, µM (doses to about 36.5 µM), inactives show top-dose activity change, negative = inhibition, hits mostly inhibitors | actives 0.46% (n = 330,000); calls by dose curve; tested in A549 cells; further: nearly all actives have a fitted effect of over 30% in size
Vaccinia mCherry = vaccinia inhibition (mCherry reporter); Vaccinia virus mCherry reporter infection, fluorescence; Potency, µM (top dose mostly 36.5 µM), for inactives: at the top dose activity change, negative = inhibition, usual class: inhibitors; actives 0.63% (n = 310,000); AID 720579; calls by dose curve; tested in A549 cells; further: nearly all actives have a fitted effect of over 35% in size
Lassa entry inh = inhibitors of Lassa virus binding or cell entry; Lassa virus pseudotype entry inhibition, cell reporter; Potency, µM (top dose mostly 37.9 µM), inactives show at the highest dose activity change, negative = inhibition, actives largely listed as inhibitors; actives 1.2% (n = 300,000); calls by dose curve; tested in HEK293 cells; further: nearly all actives have a fitted effect of over 50% in size
MARV entry inh = inhibitors of Marburg virus binding or cell entry; Marburg virus pseudotyped entry inhibition, cell reporter; Potency, µM (doses to about 37.8 µM), without a hit: at the highest dose activity change, negative = inhibition, usual class: inhibitors; actives 1.8% (n = 300,000); AID 540276; calls by dose curve; tested in HEK293 cells
FMDV inh = antivirals against foot and mouth disease virus | Potency, µM (doses to about 57.9 µM), for inactives: at the top dose activity change, negative = inhibition, most hits filed as inhibitors | FMDV antiviral cell-based qHTS | actives 1.2% (n = 410,000); calls by dose curve; tested in HEK293T cells; further: read-out not given here; nearly all actives have a fitted effect of over 45% in size
* hit, by the source's call; [ ] = remark or other dose. An excerpt weighted towards active compounds, which were near 5.3% of everything screened. On the % scale 0 is the no-effect control and ±100 the full control effect; potency means the concentration at half of the fitted maximal effect.

`C=C1NN(Cc2ccccc2)C(=O)N1c1ccc(OC)cc1` gave VACV Venus inh -9.4% and Vaccinia mCherry 44.3%.
Screening COc1ccc(OC)c2c1sc(=NC(=O)C(C)C)n2C returned HCV inh 6.6%, VACV Venus inh -21.8%, Vaccinia mCherry -13.9% and FMDV inh 0.0%.
For COCCCNC(=O)c1ccc(-n2c(-c3ccccc3)cc3c2CCCC3)cc1 the results were VACV Venus inh -9.1%, Vaccinia mCherry -3.6%, Lassa entry inh 18.7%[46.1 µM] and FMDV inh 0.0%.
O=C(c1ccnc(-n2cnnn2)c1)N1CCOc2ccc(C(O)CCc3ccccc3)cc2C1 (centres undefined) was read as VACV Venus inh -1.1%, Vaccinia mCherry -8.3% and FMDV inh 14.9%.
CC1CCN(S(=O)(=O)c2ccc3c(c2)CCN3C(=O)Nc2ccc(Br)cc2F)CC1 was read as VACV Venus inh -15.0%, Vaccinia mCherry -12.9%, MARV entry inh 7.0%[46.1 µM] and FMDV inh -2.3%.
For c1ccc(CN2CCN(c3ncnc4c3[nH]c3ccccc34)CC2)cc1 the results were HCV inh 11.2µM*, VACV Venus inh inconclusive, Vaccinia mCherry 7.08µM*, Lassa entry inh inconclusive, MARV entry inh inconclusive and FMDV inh 10µM*.
For Oc1ccccc1-c1cc(-c2ccco2)[nH]n1 the results were HCV inh inconclusive, Lassa entry inh inconclusive, MARV entry inh -13.3% and FMDV inh 60.8%.
Screening O=C(O)c1ccccc1N/N=C/c1cc(Br)cc(Br)c1O returned HCV inh -4.8%, VACV Venus inh -5.4%, Vaccinia mCherry -21.8%, Lassa entry inh inconclusive, MARV entry inh 14.6µM* and FMDV inh -2.3%.
For CCC/C=C1/CCCOC(C(=O)NCc2ccccc2)(C(F)(F)F)C1 (centres undefined) the results were HCV inh 0.891µM*, VACV Venus inh -3.0%, Vaccinia mCherry -2.8% and FMDV inh -14.8%.
Screening Cc1ccc(NC(=O)N(Cc2c[nH]c3ccccc23)C2CCCCCC2)cc1C returned VACV Venus inh 9.8%, Vaccinia mCherry inconclusive, Lassa entry inh 2.51µM*, MARV entry inh inconclusive and FMDV inh 19.2%.
COc1ccccc1C1(O)CCN(CC(=O)Nc2nc(-c3ccccc3)cs2)CC1 was read as HCV inh 10µM*, VACV Venus inh -10.0%, Vaccinia mCherry -19.7%, Lassa entry inh 5.62µM*, MARV entry inh inconclusive and FMDV inh 25.1µM*.
Cc1ccc(-c2cc(C(F)F)n3ncc(C(=O)N4CCCc5ccccc54)c3n2)cc1 was read as HCV inh 4.9%, VACV Venus inh -13.5%, Vaccinia mCherry inactive, Lassa entry inh 2.5%, MARV entry inh inconclusive and FMDV inh -17.1%.
CC(=O)c1ccc(OCCCC(=O)N2CCN(S(=O)(=O)c3ccc(C(C)C)cc3)CC2)cc1 was read as HCV inh 10µM*, VACV Venus inh -20.7%, Vaccinia mCherry -4.8%, Lassa entry inh inconclusive, MARV entry inh -20.4% and FMDV inh inconclusive.
`CCn1c(=O)c(=O)n(CC)c2cc(N3CCCCC3)c(NC(=O)c3ccccc3OC)cc21` gave VACV Venus inh 1.3%, Vaccinia mCherry -6.9%, Lassa entry inh -2.5%[46.1 µM], MARV entry inh -0.4%[46.1 µM] and FMDV inh 0.0%.
Screening c1csc(-c2nc(NCC3CCCO3)c3ccccc3n2)c1 (centres undefined) returned HCV inh inconclusive, VACV Venus inh -14.0%, Vaccinia mCherry 1.8%, Lassa entry inh -4.6%[46.1 µM], MARV entry inh 10µM* and FMDV inh -25.5%.
O=C(c1nnsc1S(=O)c1ccc(Cl)cc1)N1CCOCC1 (centres undefined) was read as HCV inh inconclusive, VACV Venus inh inconclusive, Vaccinia mCherry inconclusive, Lassa entry inh inconclusive, MARV entry inh inconclusive and FMDV inh 35.5µM*.
Cc1[nH]c2ccccc2c1C(=O)CSc1nc2ccccc2c(=O)n1CCCN1CCOCC1 was read as HCV inh inconclusive, VACV Venus inh -13.6%, Lassa entry inh -22.7%, MARV entry inh 11.2µM* and FMDV inh inconclusive.
O=C(N/N=C\c1c(O)ccc2ccccc12)c1ccc(S(=O)(=O)N2CCCCC2)cc1 was read as HCV inh 5.01µM*, VACV Venus inh 0.1%, Vaccinia mCherry -9.3%, Lassa entry inh inconclusive, MARV entry inh 1.26µM* and FMDV inh -11.9%.
Cc1nc(N2CCCC2)c2c(C(=O)N3CCN(c4cccc(C)c4C)CC3)c(C)oc2n1 was read as VACV Venus inh -20.6%, Vaccinia mCherry -4.5%, Lassa entry inh 9.5%[46.1 µM] and FMDV inh -27.9%.
Nc1nc(N)nc(-c2ccc(Cl)c(Cl)c2)n1 was read as HCV inh inconclusive, VACV Venus inh inconclusive, Vaccinia mCherry inconclusive and FMDV inh 24.8%.
For Clc1ccc(CNC2CCCC2)c(Cl)c1 the results were HCV inh 1.8%, VACV Venus inh -7.9%, Vaccinia mCherry -8.1%, Lassa entry inh -14.0% and MARV entry inh -12.5%.
Screening Cc1ccc(C2=NC3(CCCC3)N=C2SCC(=O)Nc2ccc3c(c2)OCCO3)cc1 returned HCV inh inconclusive, VACV Venus inh -22.7%, Vaccinia mCherry -25.7%, Lassa entry inh inconclusive, MARV entry inh inconclusive and FMDV inh -8.1%.
Screening Cc1nc(N2CCCCC2)sc1C(=O)c1ccc(SCCO)c([N+](=O)[O-])c1 returned HCV inh 1.12µM*, VACV Venus inh -22.9%, Vaccinia mCherry inconclusive, Lassa entry inh inconclusive, MARV entry inh inconclusive and FMDV inh 31.6µM*.
For COc1ccc([N+](=O)[O-])cc1NC1C2CC3CC(C2)CC1C3 (centres undefined) the results were HCV inh -13.7%, Lassa entry inh -17.6%, MARV entry inh -4.6% and FMDV inh -16.5%.
CCOC(=O)c1c(NC(=O)CSc2nnc(C)c(=O)[nH]2)sc(C)c1-c1ccc(C)cc1 was read as HCV inh -10.2%, VACV Venus inh -20.6%, Vaccinia mCherry -8.5%, Lassa entry inh -7.2%[46.1 µM], MARV entry inh inconclusive and FMDV inh -7.9%.
CN1/C(=C/C(=O)c2nc(S(C)(=O)=O)ncc2Cl)C(C)(C)c2ccccc21 was read as HCV inh inconclusive, VACV Venus inh inconclusive, Vaccinia mCherry 28.2µM*, Lassa entry inh 15.8µM*, MARV entry inh inconclusive and FMDV inh 10µM*.
CCOC(=O)N1C/C(=C\c2ccccc2)C(=O)/C(=C/c2ccccc2)C1 was read as HCV inh 7.8%, VACV Venus inh inconclusive, Vaccinia mCherry inconclusive and FMDV inh 20µM*.
`COCCn1c(=O)c(-c2ccc(OC)cc2)nc2cnc(Nc3ccccc3)nc21` gave FMDV inh 0.4%.
Screening COc1ccc(-c2cc(C(F)F)n3ncc(C(=O)n4ccnc4C)c3n2)cc1 returned HCV inh -5.0%, VACV Venus inh inconclusive, Vaccinia mCherry -10.5%, Lassa entry inh -15.3%, MARV entry inh inconclusive and FMDV inh 14.1µM*.

Compound activity from PubChem BioAssay.
